# PubChem BioAssay (NCATS)
# Records with an inconclusive call do not appear. Where a call stands in place of a potency, no number is given. Activity calls are given as the source filed them. Calls follow the shape of the dose curve; as a rule, active = well fitted inhibition curve with a large enough effect; inconclusive = small, poorly fitted or top-dose-only effect; inactive = no such curve, though single readings can be large or run the other way.
# Experiment: Primary qHTS for inhibitors of nuclear receptor binding SET domain protein 2 (NSD2) in an RCH-ACV wild type WT cells (2C) (AID 1645877); also: nearly all actives have a fitted effect of over 70% in size
# Settings: RCH-ACV (leukaemia line) NSD2 WT (2C) viability, CellTiter-Glo, 72 h; series mostly up to 44.9 µM
# Potency is read from the fitted curve at half-maximal effect.
row,SMILES,Potency
1,Cc1nnc2n1-c1sc(CCc3ccc(CC(C)C)cc3)cc1C(c1ccccc1Cl)=NC2C (stereo not given),8.41 µM (active)
2,CCCOC(=O)Cc1ccc(OCC(=O)N(CC)CC)c(OC)c1,inactive
3,O=c1[nH]c2cc(Cl)ccc2n1C1CCNCC1,inactive
4,CCC1(c2cccc(O)c2)CCCCN(C)C1 (stereo not given),inactive
5,Cc1ncc2n1-c1ccc(Cl)cc1C(c1ccccc1F)=NC2,13.3 µM (active)
6,CCCCCCCCCCCC[N+](C)(C)CCOc1ccccc1,0.944 µM (active)
7,C[N+](C)(C)CCOC(=O)C(O)(c1ccccc1)c1ccccc1,inactive
8,ClCc1cccc(Cl)c1,inactive
9,Nc1ccccc1C(=O)OCC(O)CO (stereo not given),inactive
10,Cc1nnc2n1-c1sc(CCC(=O)N3CCOCC3)cc1C(c1ccccc1Cl)=NC2,inactive
11,NC(=O)OCCCc1ccccc1,inactive
12,CCc1ccc(C2CCNCC2)cc1,inactive
13,C=CC[C@]1(O)CC[C@H]2[C@@H]3CCC4=CC(=O)CCC4=C3C=C[C@@]21C,23.7 µM (active)
14,COP(=O)(OC)C(O)C(Cl)(Cl)Cl (stereo not given),inactive
15,CC1Sc2c(C(=O)O)c(=O)c3cc(F)c(N4CCNCC4)cc3n21 (stereo not given),inactive
16,Clc1ccc(C(OCCN2CCCCC2)c2ccccc2)cc1 (stereo not given),26.6 µM (active)
17,O=C1NCN(c2ccccc2)C12CCN(CCCOc1ccc(F)cc1)CC2,7.5 µM (active)
18,C#C[C@]1(O)CC[C@H]2[C@@H]3CCC4=CC(=O)CCC4=C3C=C[C@@]21CC,inactive
19,O=C(O)Cc1ccccc1,inactive
20,CCOC(C(=O)OCCN(C)C)(c1ccccc1)c1ccccc1,inactive
